In PubChem BioAssay (NCATS):
Results filed as inconclusive are left out. The source made the active and inactive calls. Calls follow the shape of the dose curve; as a rule, active = well fitted inhibition curve with a large enough effect; inconclusive = small, poorly fitted or top-dose-only effect; inactive = no such curve, though single readings can be large or run the other way.

The compounds below were run on Zika virus NS2B-NS3 protease (linked construct) (assay: Primary screen NINDS Rhodamine qHTS for Zika virus inhibitors (AID 1347160; also: nearly all actives have a fitted effect of over 55% in size)). Conditions: purified NS2B-NS3 protease, Rhodamine110 substrate fluorescence; series mostly up to 57.1 µM; activity change, negative = inhibition: at the top concentration.
Method in brief: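 Kinetic fluorescence (Ex 480 nm, Em 540 nm) over 15 min with 1.5 microM Rhodamine110 peptide and 25 nM linked protease.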
% is scaled to controls: 0 for no effect and ±100 for the full control effect; potency is read from the fitted curve at half-maximal effect.

Row | Compound | outcome | activity change, negative = inhibition | Potency
1 | Cc1csc(NC(=O)c2sc3nc4c(c(C(F)(F)F)c3c2N)CCC4)n1 | inactive | – | –
2 | CC(C)OC(=O)C1=CN(C(=O)c2ccc(F)c(F)c2)CC(C)(C)c2c1[nH]c1ccccc21 | – | -1.38% (inactive) | –
3 | OCCn1cc(-c2cnc3nnn(Cc4ccc5ncccc5c4)c3n2)cn1 | – | -8.76% (inactive) | –
4 | COc1c(Cl)cc2c([nH]c3cnccc32)c1NC(=O)c1cccnc1C | – | 3.12% (inactive) | –
5 | CN(C)c1ccc(Nc2nc(N)n(C(=O)c3c(F)cccc3F)n2)cc1 | – | 18.6% (inactive) | –
6 | CC[C@H](Nc1ncnc2nc[nH]c12)c1nc2cccc(F)c2c(=O)n1-c1ccccc1 | – | -8.71% [at 15.1 µM] (inactive) | –
7 | O=c1[nH]c(-c2ccc(C(F)(F)F)cc2)nc2c1CSCC2 | – | 17.1% (inactive) | –
8 | N#CC[C@H](C1CCCC1)n1cc(-c2ncnc3[nH]ccc23)cn1 | – | 45.9% (inactive) | –
9 | CN(C(=O)c1ccc(F)cc1C(F)(F)F)C1CCN(c2nnc(-c3ccnn3C)c3ccccc23)CC1 | – | 0.873% (inactive) | –
10 | CC[C@@H](C)[C@H](NC(=O)[C@H](CC1CCCCC1)NC(=O)c1ccno1)C(=O)N1CCC2(CCc3ccccc32)CC1 | – | -17.5% (inactive) | –
11 | C[C@@H]1CN(Cc2ccc(F)cc2)[C@@H](C)CN1C(=O)c1cc2c(C(=O)C(=O)N(C)C)cn(C)c2cc1Cl | – | 15% (inactive) | –
12 | Cc1cnc(Nc2ccc(OCCN3CCCC3)cc2)nc1Nc1cccc(S(=O)(=O)NC(C)(C)C)c1 | – | 126% (inactive) | –
13 | CC(C)(N)C(=O)N[C@H](COCc1ccccc1)C(=O)N1CCC2(CC1)CN(S(C)(=O)=O)c1ccccc12 | – | 23.5% (inactive) | –
14 | CNC(=O)c1ccc(C)c(-n2c(C)cc(OCc3ccc(F)cc3F)c(Br)c2=O)c1 | – | -9.06% (inactive) | –
15 | Cc1n[nH]c(C)c1Cc1sc2c(c1C(=O)N1C[C@H](O)CO1)c(=O)n(C)c(=O)n2CC(C)C | inactive | – | –
16 | Cn1cc(-c2ccc3nnc(C(F)(F)c4ccc5ncccc5c4)n3n2)cn1 | inactive | – | –
17 | Cc1cc(Nc2nc(N[C@@H](C)c3ncc(F)cn3)ncc2Cl)n[nH]1 | inactive | – | –

Row | Compound | outcome | activity change, negative = inhibition | Potency
18 | COc1cc2c(cc1OC)CN(CCc1ccc(NC(=O)c3cccc4c(=O)c5cccc(OC)c5[nH]c34)cc1)CC2 | – | -1.71% (inactive) | –
19 | COc1cc(F)c(F)c(Nc2ccc(I)cc2F)c1NS(=O)(=O)C1(C[C@H](O)CO)CC1 | – | 6.6% (inactive) | –
20 | C[C@H](NC(=O)Cc1cc(F)cc(F)c1)C(=O)N[C@@H]1C(=O)N(C)c2ccccc2-c2ccccc21 | – | 3.9% (inactive) | –
21 | CN(C)C(=O)c1ccc(S(=O)(=O)c2ccc(NC(=O)[C@@](C)(O)C(F)(F)F)c(Cl)c2)cc1 | inactive | – | –
22 | COc1ccc(CCN2CCN(CCCc3ccccc3)CC2)cc1OC | – | 23.9% (inactive) | –
23 | CCCS(=O)(=O)Nc1ccc(F)c(C(=O)c2c[nH]c3ncc(Cl)cc23)c1F | – | -15.8% (inactive) | –
24 | COc1nc(-c2ccc3c(c2)OCO3)n(-c2ccc(NC(=O)CSc3ccccc3)cc2)n1 | – | -14% (inactive) | –
25 | S=C(NCc1ccc2c(c1)OCO2)N1CCN(c2ncnc3c2oc2ccccc23)CC1 | inactive | – | –
26 | COc1ccccc1[C@H](c1cccc2ccccc12)[C@@](C)(C#N)C(=O)N1CCC(c2cccc(C(F)(F)F)c2)CC1 | – | -7.74% (inactive) | –
27 | CC1(C)CNc2cc(NC(=O)c3cccnc3NCc3ccncc3)ccc21 | – | 13.3% (inactive) | –
28 | CCOc1cc(C(=O)Nc2ccc(Cl)c(-c3nc4ccccc4[nH]3)c2)cc(OCC)c1OCC | inactive | – | –
29 | COc1cc(Oc2ccnc3cc(OC)c(OC)cc23)ccc1NC(=O)NC(C)c1nccs1 (centres undefined) | – | 0.73% (inactive) | –
30 | O=C(Nc1cccnc1)N1CCC(Cc2cccc(Oc3ccc(C(F)(F)F)cn3)c2)CC1 | – | -12.1% (inactive) | –
31 | O=C1CCCC2=C1C(c1[nH]ncc1Cl)N=C(Nc1nc3ccccc3o1)N2 (centres undefined) | – | -4.6% (inactive) | –
32 | Clc1ccc(Nc2nnc(Cc3ccncc3)c3ccccc23)cc1 | – | 21.3% (inactive) | –
33 | O=C(Nc1ccc(F)c(C(F)(F)F)c1)Nc1nnc(-c2ccncc2)s1 | – | – | 2820 nM (active)
34 | CCc1cc(Nc2nccc(-c3c(-c4ccc(OC)c(C(=O)Nc5c(F)cccc5F)c4)nc4ccccn34)n2)c(OC)cc1N1CCC(N2CCN(S(C)(=O)=O)CC2)CC1 | – | -0.0312% (inactive) | –
